# High-throughput results (PubChem)
# KB-3-1 cytotox – KB-3-1 parental cell cytotoxicity; KB-3-1 viability, CellTiter-Glo ATP luminescence, 72 h; Potency, µM (series often up to 46.1 µM), actives largely listed as cytotoxic; hit rate 1.4% among 400,000; further: nearly all actives have a fitted effect of over 60% in size
#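 Here the drug-naive KB-3-1 line serves as comparator for MDR sub-line selectivity; cells received compound titrations, 72 h at 37 °C, then CellTiter-Glo readout.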
# SW480 rerep – inducers of DNA re-replication in SW480 colon cancer cells; SW480 DNA re-replication, Hoechst DNA content imaging, 48 h; Potency, µM (doses to about 46.1 µM), hits mostly activators; hit rate 1.8% among 340,000; AID 624297; further: nearly all actives have a fitted effect of over 55% in size
#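 SW480 cells exposed to compounds for 48 hr at 37 C, 5% CO2, then Hoechst-stained 40 min. Nuclear DNA content imaged by fluorescence scanning (405 nm excitation, 500-530 nm emission); re-replication scored as increased high-intensity nuclei.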
# PINK1 modulator – PINK1 expression modulation. PINK1 immunofluorescence, high-content cytometry, 24 h. Potency, µM (titrated, usually from 76.6 µM), actives largely listed as activators. hit rate 0.2% among 410,000. AID 624263; active means well fitted activation curve with a large enough effect; inconclusive means small, poorly fitted or top-dose-only effect; cell line not stated here; further: nearly all actives have a fitted effect of over 65% in size
#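 PINK1 protein, normally rapidly degraded, was detected by immunofluorescence after 24 hour compound treatment of a stable cell line. Titration data (5 concentrations) came from laser-scanning cytometry, with CCCP-treated wells as controls.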
# KB-V1 cytotox – kills drug-selected multidrug resistant KB-V1 cells. KB-V1 MDR cells viability, CellTiter-Glo, 72 h. Potency, µM (doses to about 46.1 µM), actives largely listed as cytotoxic. hit rate 3.4% among 400,000. AID 1347076; further: nearly all actives have a fitted effect of over 60% in size
#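 Readout: CellTiter-Glo luminescence, 10 min after addition. Cells: KB-V1 MDR subline, 72 h at 37 degrees C with compound. Analysis: corrected, normalized data fitted to concentration-effect curves.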
# 12-LOX inh – inhibitors of human 12S-lipoxygenase ALOX12; P18054; purified 12hLO, xylenol orange hydroperoxide absorbance; Potency, µM (titrated, usually from 108 µM), actives largely listed as inhibitors; hit rate 1.1% among 580,000
# Target sequence (P18054 whole entry, looked up): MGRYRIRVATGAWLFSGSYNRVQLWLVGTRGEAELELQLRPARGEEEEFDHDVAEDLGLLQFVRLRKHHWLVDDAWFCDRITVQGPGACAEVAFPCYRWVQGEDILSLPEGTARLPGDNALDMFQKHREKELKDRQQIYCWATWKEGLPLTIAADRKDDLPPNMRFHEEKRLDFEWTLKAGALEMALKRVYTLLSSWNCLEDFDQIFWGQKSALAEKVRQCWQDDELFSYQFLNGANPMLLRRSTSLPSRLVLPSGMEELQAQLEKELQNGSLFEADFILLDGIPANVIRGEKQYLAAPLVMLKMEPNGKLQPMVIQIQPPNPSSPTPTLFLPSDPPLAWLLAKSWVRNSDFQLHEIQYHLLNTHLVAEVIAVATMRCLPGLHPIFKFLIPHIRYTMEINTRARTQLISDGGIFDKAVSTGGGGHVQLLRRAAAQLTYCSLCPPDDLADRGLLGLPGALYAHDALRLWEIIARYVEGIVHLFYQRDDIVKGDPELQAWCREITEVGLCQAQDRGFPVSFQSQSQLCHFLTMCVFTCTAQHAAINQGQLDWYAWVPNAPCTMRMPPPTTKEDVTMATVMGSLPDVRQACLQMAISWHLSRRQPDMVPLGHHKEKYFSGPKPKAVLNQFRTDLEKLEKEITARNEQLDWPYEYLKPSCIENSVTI
#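 Hydroperoxide product was detected by ferrous iron/xylenol orange as the 573 to 405 nm absorbance ratio. Arachidonic acid at 40 uM (final) was turned over for 30 min at room temperature by 150 nM human 12hLO, pH 7.0 Hepes buffer, after 15 min compound preincubation.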
# MCF10A rerep – inducers of DNA re-replication in MCF 10A breast cells; Potency, µM (doses to about 46.1 µM), most hits filed as activators; MCF 10A DNA re-replication, Hoechst nuclear intensity, 48 h; hit rate 2.9% among 350,000; further: nearly all actives have a fitted effect of over 50% in size
# A number is an active result; – = inactive; ? = inconclusive; · = not tested or not shown; ! = not confirmed by another sample; [ ] = dose if it differs, or a comment. Hits are enriched below; roughly 5.8% of the tested compounds scored in any of these assays. Unless noted, the call rests on the fitted dose curve; in most records, active means well fitted curve in the direction sought with a large enough effect; inconclusive means small, poorly fitted or top-dose-only effect, or another doubt; inactive means no such curve, though single readings can be large; an effect the other way counts as inactive or inconclusive.
SMILES,KB-3-1 cytotox,SW480 rerep,PINK1 modulator,KB-V1 cytotox,12-LOX inh,MCF10A rerep
COc1ccc(C(=O)n2nc(-c3ccc(C)cc3)nc2N)cc1,·,·,·,·,–,·
O=C(O)c1cc(-c2ccc(/C=C3\NC(=O)N(c4ccccc4)C3=O)o2)ccc1Cl,–,?,–,–,?,–
CCC1c2ccsc2CCN1C(=O)CCc1ccc(S(=O)(=O)N2CCCCC2)cc1 (centres undefined),·,·,·,·,–,·
O=C(Nc1ccc(Cl)cc1)C1CCN(S(=O)(=O)c2ccc(Br)s2)CC1,?,·,18µM,?,?,·
COc1cc(N=Nc2ccc3ccccc3c2)ccc1O,–,–,–,–,–,?
O=C(Nc1c(Cl)cc2c(c1Cl)Cc1cc([N+](=O)[O-])ccc1-2)C(Cl)Cl,?,?,–,?,–,18.4µM
Cc1cc(C)n(CC(O)CN(c2ccccc2)S(=O)(=O)c2ccccc2)n1 (centres undefined),–,–,–,–,–,–
Cc1ccc(N(Cc2cccs2)C(=O)Nc2cccc(Cl)c2)cc1,–,·,–,–,–,·
CCn1c(-c2cc3c(C(F)(F)F)nn(C)c3s2)n[nH]c1=S,?,–,–,10.3µM,10µM,–
Nc1ncnc2c1ncn2C1O[C@H](CO)[C@@H](O)[C@@H]1O (some centres undefined),–,–,–,–,–,–
CCCCNC1C(CC)C(CCC)C(C#N)(C#N)C1(C#N)C#N (centres undefined),?,?,–,?,·,21µM
CCOc1ccc(-c2cc(C(=O)NCCCn3ccnc3)c3ccccc3n2)cc1,–,–,–,–,–,0.58µM
COC(=O)CCC1(C)C(=C(C)C)CCC(C)C1COc1ccc2ccc(=O)oc2c1 (centres undefined),·,·,·,·,–,·
COc1ccc(CC(=O)N2Cc3ccccc3CC3(CCN(CC4CCNC4)C3)C2)cc1 (centres undefined),·,·,·,·,–[6.33 µM],·
CCc1cc(=O)oc2cc(OCc3nc(C)no3)ccc12,·,·,·,·,–,·
c1ccc(-c2cnc(Nc3ccc4c(c3)OCCO4)c3c2CCO3)cc1,·,·,·,·,–,·
CCc1ccc(OCC(=O)Nc2cccc3c2CCCC3)cc1,–,7.31µM,–,–,–,–
Cc1onc(-c2c(F)cccc2Cl)c1C(=O)OCC(=O)Nc1cccc(S(=O)(=O)N(C)C)c1,?,–,–,4.1µM,–,–
CNC(=O)COC(=O)c1cc(-c2cccs2)nc2ccccc12,·,·,·,·,–,·
Fc1ccc(CSc2ncc(-c3ccccc3)nn2)cc1,·,·,·,·,–,·
CCC(C)Nc1c2c(nc3c(-c4ccccc4)c(C)nn13)CCC2 (centres undefined),–,–,–,9.2µM,–,?
NS(=O)(=O)c1ccccc1[N+](=O)[O-],·,·,·,·,–,·
Brc1ccc2ncnc(NCc3ccccc3)c2c1,12µM,–,–,?,–,?
CSc1cccc(NC(=O)NC(c2ccccc2)c2nnc(-c3ccccc3Cl)o2)c1 (centres undefined),·,·,·,·,–,·
COc1ccccc1NC(=O)C(C)N(c1ccccc1)S(C)(=O)=O (centres undefined),·,·,·,·,–,·
SMILES,KB-3-1 cytotox,SW480 rerep,PINK1 modulator,KB-V1 cytotox,12-LOX inh,MCF10A rerep
NC(N)=NS(=O)(=O)c1ccc(N/C=C/C(=O)c2ccc(Cl)c(Cl)c2)cc1,–,15µM,–,–,–,?
CCOC(=O)c1cnc2ccc(OCC)cc2c1Nc1cc(Cl)c(OC)cc1OC,–,·,–,–,–,·
CC(=O)c1c(C)nc2sc3c(=N)n(N)cnc3c2c1-c1ccc(Cl)cc1,?,–,–,18.4µM,–,–
CC(C)[C@@H](CO)NC(=O)c1ccc2c3n(nc2c1)-c1ccccc1CO3,–,–,–,–,–,–
N#C/C(=C/c1cccc(OCc2ccccc2)c1)c1nc2ccccc2[nH]1,·,·,·,·,–,·
CC1CCCCN1C(=O)CSc1nnc2c(n1)[nH]c1ccc(F)cc12 (centres undefined),–,–,–,–,–,–
CCOc1ccc2nc(-c3ccccc3)[nH]c2c1,?,18µM,–,–,–,5.2µM
O=C(Nc1ccc2c(c1)OCO2)c1ccc(Br)c(S(=O)(=O)N2CCCC2)c1,?,–,–,5.2µM,–,–
O=C1Nc2ccccc2OCC12CCN([S+](=O)([O-])c1cccs1)CC2,·,·,·,·,–,·
CN(C)S(=O)(=O)c1ccc(Nc2nc(C3CC3)nc3c2nnn3Cc2ccccc2Cl)cc1,2.9µM,–,–,?,–,–
